From PubChem BioAssay AID1851 (National Center for Advancing Translational Sciences (NCATS), 2009)
Among all 16,000 compounds or so, about 4,000 (25%) were called active. Not shown: some 26% with an inconclusive outcome. These entries were drawn from the full list. Values without a mark were called inactive. Calls come from the whole dose curve; as a rule, active = well fitted curve in the direction sought with a large enough effect; inconclusive = small, poorly fitted or top-dose-only effect, or effect the other way; inactive = no such curve, though single readings can be large or run the other way.

Biological target: Cytochrome P450 2C9 (Homo sapiens) (UniProt P11712)
Assay: Cytochrome panel assay with activity outcomes
Settings: recombinant CYP, pro-luciferin dealkylation, luminescence, p450-cyp2c9; series mostly up to 57.1 µM
% is set by controls: 0 for no effect and ±100 for the full control effect.

Cytochrome P450 2C9 (Homo sapiens), sequence (P11712 whole entry, looked up): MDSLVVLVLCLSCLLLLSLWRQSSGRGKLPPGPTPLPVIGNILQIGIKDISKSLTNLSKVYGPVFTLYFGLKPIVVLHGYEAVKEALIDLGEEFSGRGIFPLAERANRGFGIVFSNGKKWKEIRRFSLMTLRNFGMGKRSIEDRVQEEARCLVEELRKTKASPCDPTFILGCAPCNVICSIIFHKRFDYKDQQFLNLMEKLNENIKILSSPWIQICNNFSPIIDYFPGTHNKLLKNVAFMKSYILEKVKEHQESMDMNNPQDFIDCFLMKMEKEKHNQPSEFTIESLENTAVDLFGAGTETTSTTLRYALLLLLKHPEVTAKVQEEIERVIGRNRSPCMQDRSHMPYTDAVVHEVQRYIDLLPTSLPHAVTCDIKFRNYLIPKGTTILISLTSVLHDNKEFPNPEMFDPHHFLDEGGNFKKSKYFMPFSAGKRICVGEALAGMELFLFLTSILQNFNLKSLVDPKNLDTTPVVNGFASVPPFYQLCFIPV

| Structure (SMILES) | AC50 | activity, negative = inhibition |
| --- | --- | --- |
| COc1cccc2[nH]c3c(N4CC(C)CC(C)C4)ncnc3c12 (stereo not drawn) | 10 µM (active) | – |
| NCCSSCCN | inactive | – |
| Cc1cccc(CNc2ncncc2-c2cccc(C#N)c2)c1 | – | -7.76% [at 2.29 µM] |
| CC(C)CNC(=S)N1CCN(C)CC1 | inactive | – |
| CC(C)(C)S(=O)(=O)c1cnc2c(-c3ccc(F)cc3)cnn2c1N | inactive | – |
| COc1ccc(C2C(C(=O)N3CCOCC3)CCC(=O)N2c2ccc(OC)cc2)cc1 (stereo not drawn) | inactive | – |
| COCC(=O)N1CCC2(CC1)CN(C(=O)Nc1ccccc1)C2 | 1.58 µM (active) | – |
| COCC(=O)N1CCC2(CCN(Cc3ccccc3OC)CC2)CC1 | inactive | – |
| O=C(Nc1cccc2cccnc12)[C@@H]1[C@@H](C(=O)O)[C@H]2CC[C@@H]1O2 | – | 7.28% [at 11.4 µM] |
| CCCNC(=O)CSc1nc(-c2cccs2)cc(C(F)(F)F)n1 | 2.82 µM (active) | – |
| CN1CCN(c2ncnc3ccc(-c4ccccc4C#N)cc23)CC1 | – | 2.98% [at 2.29 µM] |
| Cc1cc(N2CCN(C)CC2)n2nc(-c3ccc(Cl)cc3)nc2n1 | – | 6.91% [at 11.4 µM] |
| COc1ccccc1N1CCN(C[C@@H](O)COc2cccc3ccccc23)CC1 | – | 18.2% [at 25.6 µM] |
| CN(C)c1ccc(-c2cc(NCc3cccnc3)ncn2)cc1 | – | -1.19% [at 2.29 µM] |
| CCOC(=O)c1cc(C(=O)OCC)cc(-n2cc(O)c(C(=O)OCC)n2)c1 | inactive | – |
| COc1ccc(N2C(=O)NC3CC2(C)Oc2ccccc23)cc1OC (stereo not drawn) | inactive | – |
| C[C@]1(OC(=O)/C=C\c2ccccc2)C[C@@H](O)[C@@]2(O)C=CO[C@@H](O[C@H]3O[C@@H](CO)[C@@H](O)[C@@H](O)[C@@H]3O)[C@H]21 | inactive | – |
| Cc1ccc(Nc2nc(Cl)nc(N(C)C#N)n2)cc1 | 15.8 µM (active) | – |
| O=S(=O)(c1ccc(Br)cc1)N1CCN(S(=O)(=O)c2ccc(Br)cc2)CC1 | – | 25.6% [at 11.4 µM] |
| O=C(c1cnccn1)N1CCC[C@@]2(CCN(c3ccncc3)C2)C1 | inactive | – |
| O=C1CC(SC(=Nc2ccccc2)Nc2ccccc2)C(=O)N1c1cccc(Cl)c1 (stereo not drawn) | 3.55 µM (active) | – |
| O=c1c(-c2ccccc2)c(O)c2cccc3c2n1CCC3 | inactive | – |
| COc1cccc(-c2ccc3ncnc(NC4CC4)c3c2)c1 | – | -17.4% [at 2.29 µM] |
| COC(=O)[C@@H]1C[C@H]1[C@@H](NC(=O)c1cccnc1)c1ccccc1 | inactive | – |
| COc1cc(CNCCc2ccccc2)ccc1OCC(=O)NC(C)(C)C | inactive | – |

| Structure (SMILES) | AC50 | activity, negative = inhibition |
| --- | --- | --- |
| CC(=O)N1CC2(CC2)CC1c1ccccc1 (stereo not drawn) | inactive | – |
| COCCCNC(=O)CCC(=O)Nc1ccc2nc(N3CCOCC3)cc(C)c2c1 | inactive | – |
| COc1cc(/C=C2\SC(=S)N(Nc3ccccc3)C2=O)cc(OC)c1OC | 6.31 µM (active) | – |
| CN(C)Cc1ccccc1-c1ccc2ncnc(NC3CCNCC3)c2c1 | – | 7.8% [at 2.29 µM] |
| O=S(=O)(c1ccccc1)N1CCC2(CCN(c3ncccn3)CC2)CC1 | inactive | – |
| OCCNc1ncnc2c1ncn2[C@@H]1O[C@@H](CO)[C@H](O)[C@@H]1O | – | 8.16% [at 11.4 µM] |
| CCn1c(SCC(=O)Nc2sc3c(c2C#N)CCC(C(C)(C)C)C3)nnc1-c1ccco1 (stereo not drawn) | 8.91 µM (active) | – |
| O=C(c1cccc(F)c1)N1CCC[C@@]2(CCN(Cc3nccs3)C2)C1 | 10 µM (active) | – |
| CCC(Sc1ncccc1C(=O)O)C(=O)N1CCOCC1 (stereo not drawn) | inactive | – |
| Cc1ccc(N=CC2=C(O)CC(c3ccco3)CC2=O)cc1 (stereo not drawn) | 8.91 µM (active) | – |
| c1ccc2nc(C3=NCCN3)cnc2c1 | inactive | – |
| COc1ccc(CNc2ncncc2-c2ccccc2C(F)(F)F)c(OC)c1 | – | -25.4% [at 2.29 µM] |
| CN(C)C(=O)c1ccc(-c2ccc3ncnc(NCc4cccs4)c3c2)cc1 | – | 8.22% [at 2.29 µM] |
| CC(C)c1cccc2c([Si](C)(C)C)c3c(nc12)-c1cccc(=O)n1C3 | 2 µM (active) | – |
| Cc1cccc(NC(=O)Cn2c(=O)oc3ccccc32)c1 | inactive | – |
| CCCc1nnc(SCC(=O)N2CCCCC2)n1CCCOC | inactive | – |
| Cn1c(=O)n(C)c2cc([N+](=O)[O-])c(N3CCN(C(=O)c4ccccc4Cl)CC3)cc21 | inactive | – |
| O=[N+]([O-])c1ccc2c(c1)Cc1cc(N=Cc3ccc4c(c3)OCO4)ccc1-2 | – | -3.27% [at 11.4 µM] |
| COc1ccc2c(c1)C(c1ccc([N+](=O)[O-])cc1)=NNC(c1ccco1)=N2 | 14.1 µM (active) | – |
| C[C@@H]1O[C@H]2C3=C(C(=O)[C@H]4O[C@@H]4[C@H]3O)[C@@H]1[C@@H]1[C@@H](C)OC=C3[C@H](O)[C@H]4O[C@@H]4/C(=N\OCc4ccccc4)[C@]312 | – | -27.9% [at 11.4 µM] |
| Cc1ccn2cc(CSc3ccccc3N)nc2c1 | inactive | – |
| Cc1ccc(NC(=S)Nc2nc(CC(=O)Nc3ccccc3)cs2)cc1 | 2.82 µM (active) | – |
| COc1cccc(NC(=O)CSc2nc3ccccc3cc2Cc2ccccc2)c1 | 6.31 µM (active) | – |
| O=C(c1cnccn1)N1CCC2(CC1)CCN(c1ncccn1)CC2 | inactive | – |
| O=C(C(Cc1ccccc1)N1C(=O)C2C3CCC(C3)C2C1=O)N1CCCCC1 (stereo not drawn) | inactive | – |

| Structure (SMILES) | AC50 | activity, negative = inhibition |
| --- | --- | --- |
| Nc1nc(N)c2[nH]cnc2n1 (tested in a mixture with another compound) | – | -4.44% [at 11.4 µM] |
| COc1ccc(CC(=O)Nc2cccc(-c3nnc(-c4ccco4)o3)c2)cc1 | 0.316 µM (active) | – |
| O=c1ccc(-c2ccccc2)n[nH]1 | – | 6.17% [at 11.4 µM] |
| COC(=O)[C@@]1(Cc2ccc(F)cc2)[C@H]2c3cc(C(=O)N4CCCC4)n(CCCNc4ncc(C(F)(F)F)cc4Cl)c3C[C@H]2CN1C(=O)c1ccccc1 | 3.16 µM (active) | – |
| CCc1ccc(-c2csc(NC(=O)C3CCCO3)c2C(=O)OC(C)C)cc1 (stereo not drawn) | 4.47 µM (active) | – |
| COCCNC(=O)COc1ccc(Oc2ccccc2)cc1 | 0.316 µM (active) | – |
| O=C(c1ccco1)N1CCC2(CC1)CN(c1ccc(-c3ccccc3)cc1)C2 | inactive | – |
| CS(=O)(=O)N1CCC2(CC1)CN(Cc1nccs1)C2 | 10 µM (active) | – |
| CC(C)C(O)(C#CCN1CCCC1)c1ccccc1 (stereo not drawn) | inactive | – |
| COc1ccc(/C=C/C(=O)c2ccoc2)cc1 | 28.2 µM (active) | – |
| O=C1[C@H]2[C@H]3[C@H](O)[C@H](O)C/C(=N/OC[C@@H](O)COCc4ccco4)[C@@H]3CC[C@@H]2C(=O)N1C1CCCCC1 | – | -9.96% [at 11.4 µM] |
| CO[C@H]1COC(=O)CCC[C@H](C)[C@H](OC)COC(=O)C/C=C\[C@@H]1C | – | 25.3% [at 11.4 µM] |
| COC(=O)c1cccc(NC(=O)Nc2ccc(Cl)c(Cl)c2)c1 | 2.51 µM (active) | – |
| Clc1ccccc1-c1nc(N2CCNCC2)c2ccccc2n1 | – | 2.98% [at 2.29 µM] |
| Cc1cc(Br)ccc1NC(=O)CCSc1ccccc1 | 8.91 µM (active) | – |
| O=S(=O)(O)[C@@H](c1ccccc1)[C@@H](O)c1ccccc1 | – | 3.25% [at 11.4 µM] |
| COc1cccc(-c2cncnc2NC2CCNCC2)c1 | – | 28.5% [at 2.29 µM] |
| COc1ccc(CNC(C)(C)C)cc1Cl | inactive | – |
| CC[C@]1(O)C[C@H]2CN(CCc3c([nH]c4ccccc34)[C@](C(=O)OC)(c3cc4c(cc3OC)N(C=O)[C@H]3[C@@](O)(C(=O)OC)[C@H](OC(C)=O)[C@@]5(CC)C=CCN6CC[C@]43[C@H]65)C2)C1 | inactive | – |
| NC(=O)OCC(COC(N)=O)c1ccccc1 | inactive | – |
| O=c1c(-c2ccc(Cl)cc2)nc2cncnc2n1Cc1ccccc1Cl | inactive | – |
| O=C(c1cccc(F)c1)N1CCC2(CC1)CN(c1ccncc1)C2 | 5.01 µM (active) | – |
| COc1ccc(C(=O)N/N=C2/SCC(=O)N2Cc2ccc3c(c2)OCO3)cc1OC | 14.1 µM (active) | – |
| COC(=O)N1CCC2(CC1)CCN(c1ncccn1)CC2 | inactive | – |
| CN(C)CCCn1c2ccccc2c2cnccc21 | – | 4.43% [at 11.4 µM] |

| Structure (SMILES) | AC50 | activity, negative = inhibition |
| --- | --- | --- |
| NCCCCNS(=O)(=O)c1ccc2c(Cl)cccc2c1 | 2 µM (active) | – |
| CCOC(=O)CCN1C(=O)[C@H]2[C@H]3[C@H](O)[C@H](O)C/C(=N/OC[C@@H](O)COCc4ccco4)[C@H]3CC[C@@H]2C1=O | – | 10.4% [at 11.4 µM] |
| O=C(Nc1ccc(C(=O)Nc2ccc(C(=O)Nc3ccc(S(=O)(=O)O)c4cc(S(=O)(=O)O)cc(S(=O)(=O)O)c34)cc2)cc1)Nc1ccc(C(=O)Nc2ccc(C(=O)Nc3ccc(S(=O)(=O)O)c4cc(S(=O)(=O)O)cc(S(=O)(=O)O)c34)cc2)cc1 | inactive | – |
| O=C(c1ccccc1)c1nc2ccccc2n(CCCn2c(=O)c(C(=O)c3ccccc3)nc3ccccc32)c1=O | 0.2 µM (active) | – |
| COc1ccccc1CN(Cc1cc2cc3c(cc2[nH]c1=O)OCCO3)Cc1nnnn1Cc1ccco1 | 12.6 µM (active) | – |
| CCOc1ccc(CCNC(=O)CCCN2C(=O)c3ccccc3C2=O)cc1OCC | 15.8 µM (active) | – |
| FC(F)(F)c1ccccc1-c1ccc2ncnc(NC3CC3)c2c1 | – | -6.68% [at 2.29 µM] |
| CN(C)C[C@H]1CCC[C@@H](CN(C)C)C1=O | – | 1.9% [at 11.4 µM] |
| Cc1c(NC(=O)CN2CCN(c3ccccc3)CC2)c(=O)n(-c2ccccc2)n1C | inactive | – |
| CC1CN(C(=O)c2cc3c(s2)CCC3)CC(C)O1 (stereo not drawn) | inactive | – |
| Cc1onc(-c2ccccc2)c1C(=O)NCCc1c[nH]c2ccccc12 | 3.98 µM (active) | – |
| N[C@H](C(=O)O)[C@@H]1[C@@H](C(=O)O)C1(F)F | inactive | – |
| CCOC(=O)c1sc(=N)n(-c2ccc(OC)cc2)c1C | 3.16 µM (active) | – |
| CC(C)CN1CCC2(CC1)CCN(C(=O)c1ccncc1)CC2 | inactive | – |
| CN(C)C(=O)c1cn(N(C)c2ncc(C(F)(F)F)cc2Cl)c(=O)c2ccccc12 | 2.82 µM (active) | – |
| Cc1cc(C)n(C(=O)c2cc3c(s2)CCCC3)n1 | 11.2 µM (active) | – |
| Cn1cc(-c2nc3cnc(N4CCNCC4)nc3n(C3CC3)c2=O)c2ccccc21 | 3.98 µM (active) | – |
| O=C(O)C1C2CCC(C2)C1C(=O)NCc1ccco1 (stereo not drawn) | inactive | – |
| COc1ccc2cc3[n+](cc2c1OC)CCc1cc2c(cc1-3)OCO2 | – | 3.73% [at 25.6 µM] |
| Cc1nn(CC(=O)NCCN2CCOCC2)c(C)c1[N+](=O)[O-] | inactive | – |
| C=CCSc1nnc(-c2cc3c(-c4ccccc4)nn(C)c3s2)n1C | 14.1 µM (active) | – |
| CNC(=O)c1ccc(-c2sc3nc(N4CCOCC4)c4c(c3c2N)CC(C)(C)OC4)o1 | 4.47 µM (active) | – |
| CCOc1ccc(N2C(=O)/C(=C/c3cccs3)N(CC(=O)OC)C2=S)cc1 | inactive | – |
